Several values for one entry are separate records, joined by “and”; a condition that tells them apart may be missing. Identical values can stand only once. Inconclusive results are not listed. Activity calls are given as the source filed them. The calls were made as follows: active = hit-call score of the fitted dose curve at least 0.9, where 1 is the maximum; inconclusive = response in the unintended direction; inactive = score below 0.9.
Each compound was assayed against Androgen Receptor/SRC-1 Co-activator, AR (gene 367) (UniProt P10275) (assay: OT_AR_ARSRC1_0480: Odyssey Thera (OT) 8-hour HEK293T Protein-Complementation Assay for Androgen Receptor/SRC-1 Co-activator (AID 2283354);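 also: hits raise the complementation signal above DMSO so AC50 marks enhancers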).
Sequence of Androgen Receptor/SRC-1 Co-activator, AR (gene 367) (P10275 whole entry, looked up, the tested form may be a part): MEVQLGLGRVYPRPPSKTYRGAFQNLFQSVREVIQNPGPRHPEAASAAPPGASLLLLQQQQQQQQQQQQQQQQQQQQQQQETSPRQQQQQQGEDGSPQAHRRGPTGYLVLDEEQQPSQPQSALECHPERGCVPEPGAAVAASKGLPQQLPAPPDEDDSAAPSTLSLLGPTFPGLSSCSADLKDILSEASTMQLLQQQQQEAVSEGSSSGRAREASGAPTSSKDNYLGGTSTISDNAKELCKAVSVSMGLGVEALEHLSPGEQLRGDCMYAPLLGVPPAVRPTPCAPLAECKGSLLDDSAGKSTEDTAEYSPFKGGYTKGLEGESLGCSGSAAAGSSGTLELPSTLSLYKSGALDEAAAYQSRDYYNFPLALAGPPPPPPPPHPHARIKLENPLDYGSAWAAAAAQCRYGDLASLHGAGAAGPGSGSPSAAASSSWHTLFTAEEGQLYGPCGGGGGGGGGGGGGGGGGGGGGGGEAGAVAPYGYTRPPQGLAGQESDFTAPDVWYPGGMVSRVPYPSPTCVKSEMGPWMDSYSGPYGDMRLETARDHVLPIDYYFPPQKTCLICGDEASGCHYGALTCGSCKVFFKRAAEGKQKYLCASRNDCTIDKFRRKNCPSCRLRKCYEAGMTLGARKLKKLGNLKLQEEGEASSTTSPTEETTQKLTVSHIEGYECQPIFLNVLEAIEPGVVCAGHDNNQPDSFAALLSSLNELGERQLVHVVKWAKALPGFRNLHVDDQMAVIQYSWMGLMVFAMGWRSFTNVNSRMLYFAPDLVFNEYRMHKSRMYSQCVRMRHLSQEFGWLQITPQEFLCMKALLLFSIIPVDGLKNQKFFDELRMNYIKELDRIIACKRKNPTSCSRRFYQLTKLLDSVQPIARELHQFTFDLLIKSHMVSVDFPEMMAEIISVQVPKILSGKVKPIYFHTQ
Protocol: OT_AR_ARSRC1_0480 is a cell-based, single-readout assay that uses HEK293T, a human kidney cell line, with measurements taken at 8 hours after chemical dosing in a 384-well plate.OT_AR_ARSRC1_0480 is one of one assay component(s) measured or calculated from the OT_AR_ARSRC1_0480 assay. It is designed to make measurements of protein fragment complementation, a form of binding reporter, as detected with fluorescence intensity signals by Protein-fragment Complementation technology.Data from the assay component OT_AR_ARSRC1_0480 was analyzed into 1 assay endpoint. This assay endpoint, OT_AR_ARSRC1_0480, was analyzed in the positive analysis fitting direction relative to DMSO as the negative control and baseline of activity. Using a type of binding reporter, measures of receptor for gain-of-signal activity can be used to understand the binding at the pathway-level as they relate to the gene AR. Furthermore, this assay endpoint can be referred to as a primary readout, because the performed assay has only produced 1 assay endpoint. To generalize the intended target to other relatable targets, this assay endpoint is annotated to the nuclear receptor intended target family, where the subfamily is steroidal.
Protein-fragment complementation assay, or PCA, is a method for the identification and quantification of protein-protein interactions. In the PCA, the proteins of interest ("bait" and "prey") are each covalently linked to fragments of a third protein (e.g. DHFR, which acts as a "reporter"). Interaction between the bait and the prey proteins brings the fragments of the reporter protein in close proximity to allow them to form a functional reporter protein whose activity can be measured. The OT AR / SRC-1 assay assessed androgen receptor chemical interactions using a rapidly maturing, intensely fluorescent mutant of YFP known as Venus, rationally dissected into two separate fragments. […] Fusion constructs were transfected into HEK293T cells with a (Gly4Ser)2 linker between the AR/SRC-1 and YFP fragment genes to facilitate complementation when interacting proteins bring fragments into close proximity. The construct is stably expressed in HEK293T cells. […] Images were acquired on an Evotec Opera at 2 wavelengths (488 and 635nm), and the ratio of fluorescence in the nucleus relative to fluorescence in the cytoplasm (N/C Ratio) in the 488nm channel was calculated for a minimum of 400 cells per image. Both agonists and antagonists of the AR receptor induce nuclear translocation to varying degrees. […] The OT AR/SRC-1 assay was also run for 16 hours (see description for OT_AR_ARSRC1_0960).
`CC(=O)[O][Hg][c]1ccccc1` was tested, and the AC50 was 3.4 µM (active). `C=CCc1ccc(OC)cc1` was tested, and the outcome was “inactive”. `Cl/C=C\C[N+]12CN3CN(CN(C3)C1)C2` was tested, and the AC50 was 91.5 µM (active). With `O=c1[nH]c(=O)[nH]c(=O)[nH]1` the outcome was “inactive”. With `CCC1(c2ccc(N)cc2)CCC(=O)NC1=O` (stereo not given) the outcome was “inactive”. With `O=C1C2(Cl)C3(Cl)C4(Cl)C(Cl)(Cl)C5(Cl)C3(Cl)C1(Cl)C5(Cl)C24Cl` (stereo not given) the AC50 was 28.5 µM (active) and 76.6 µM (active) and 31.5 µM (active). For `O=[N+]([O-])c1ccc(O)c([N+](=O)[O-])c1`, the outcome was “inactive”. For `CC(C)(c1ccc(OCC2CO2)cc1)c1ccc(OCC2CO2)cc1` (stereo not given), the outcome was “inactive”. `CC12CC1(C)C(=O)N(c1cc(Cl)cc(Cl)c1)C2=O` (stereo not given) was tested, and the outcome was “inactive”. With `CC(C)c1cccc(C(C)C)c1O` the outcome was “inactive”. With `C=CC(=O)OCCCCCC(C)C` the outcome was “inactive”. With `ClC1(Cl)C2(Cl)C3(Cl)C4(Cl)C(Cl)(Cl)C5(Cl)C3(Cl)C1(Cl)C5(Cl)C24Cl` (stereo not given) the outcome was “inactive”. For `CCOP(=S)(OCC)Oc1nc(Cl)c(Cl)cc1Cl`, the AC50 was 78.9 µM (active). For `CCN1CCC2(CC1)COc1cc3c(cc12)N(C(=O)c1ccc(-c2ccc(-c4nnc(C)o4)cc2C)cc1)CC3`, the AC50 was 11.7 µM (active). `Cc1ccccc1C(=O)Nc1cccc(OC(C)C)c1` was tested, and the outcome was “inactive”. `COP(=S)(OC)Oc1ccc(Sc2ccc(OP(=S)(OC)OC)cc2)cc1` was tested, and the outcome was “inactive”. `COP(=O)(OC)O/C(=C\Cl)c1cc(Cl)c(Cl)cc1Cl` was tested, and the outcome was “inactive”. For `c1cc[c]([Hg][c]2ccccc2)cc1`, the AC50 was 32.2 µM (active). In the case of `Cc1ccc2ccccc2c1C`, the outcome is reported as “inactive”. With `C[C@H]1CCCC(=O)CCC/C=C/c2cc(O)cc(O)c2C(=O)O1` the outcome was “inactive”.

Reference: PubChem BioAssay (EPA / NIEHS)
